Results as given in PubChem BioAssay.

Experiments:
[1] = test system: Human papillomavirus type 1a protein E7 (residues 44-93); test: HPV1a E7 fragment binders on microarrays, primary screen, biochemical, small-molecule microarray, residues 44-93, 635 nm fluorescence (AID 1108); conditions: small-molecule microarray binding, fluorescence 635 nm; higher = more signal;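 further: E7 fragment applied at 1 µg/mL in TBST for 1 h at 4 C; score combines spot fluorescence with its signal to noise ratio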
[2] = modulators of HCV replicon luciferase signal, primary screen, HCV replication inhibitor project, Huh7 cells, luciferase reporter (AID 1109); conditions: 48 h, higher = more signal;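 further: huh7 hepatoma cells harbouring a luciferase neomycin HCV replicon reporter; luciferase luminescence as measure of HCV replicon replication; test concentration not given here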
[3] = target: Left-right determination factor 2 (Homo sapiens) (UniProt O00292); test: LEFTY2 binders on small-molecule microarrays, primary screen, biochemical, small-molecule microarray, 635 nm fluorescence scan (AID 1110); conditions: LEFTY2 binding, higher = more signal
Sequence of Left-right determination factor 2 (Homo sapiens) (O00292 whole entry, looked up): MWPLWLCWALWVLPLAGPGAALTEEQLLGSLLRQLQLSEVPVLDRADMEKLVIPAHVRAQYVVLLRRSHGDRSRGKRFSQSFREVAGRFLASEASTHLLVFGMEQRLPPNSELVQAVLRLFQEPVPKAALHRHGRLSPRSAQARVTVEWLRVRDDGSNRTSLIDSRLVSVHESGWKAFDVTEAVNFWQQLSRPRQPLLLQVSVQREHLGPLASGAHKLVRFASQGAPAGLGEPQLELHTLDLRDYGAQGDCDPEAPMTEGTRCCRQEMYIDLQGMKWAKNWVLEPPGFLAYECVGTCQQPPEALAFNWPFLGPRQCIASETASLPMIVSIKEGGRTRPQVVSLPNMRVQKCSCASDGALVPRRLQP

[4] = target: Calmodulin-1 (Homo sapiens) (UniProt P0DP23); test: CALM1 binders on microarrays, EGTA buffer, profiling panel, biochemical, small-molecule microarray, Cy5-labelled CALM1 (AID 1111); conditions: Cy5-CALM1 binding fluorescence, higher = more signal;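 further: labelled calmodulin applied in Tris saline Tween buffer holding calcium plus EGTA and DTT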
[5] = target: Calmodulin-1 (Homo sapiens) (UniProt P0DP23); test: calcium-bound CALM1 binders on microarrays, profiling panel, artefact control for SMM control-protein annotation, biochemical, small-molecule microarray, Cy5-labelled CALM1, plus calcium (AID 1112); conditions: Cy5-CALM1 binding fluorescence, higher = more signal;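 further: score merges spot fluorescence with signal to noise from triplicate slides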
[6] = small-molecule microarray binders of probe aWnt5a, primary screen, biochemical, biotinylated probe, 635/667 nm fluorescence (AID 1113); conditions: higher = more signal;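 further: score merges 667 nm fluorescence intensity with signal-to-noise per printed feature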
[7] = small-molecule microarray binders of probe aShh, primary screen, biochemical, biotinylated probe, 635/667 nm fluorescence (AID 1114); conditions: higher = more signal;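 further: probe is biotin-labelled aShh protein from a stem cell growth factor screen; measures binding of labelled protein to compounds printed on the slide; score merges feature fluorescence at 667 nm with signal-to-noise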
[8] = small-molecule microarray binders of probe aNog, primary screen, biochemical, biotinylated probe, 635/667 nm fluorescence (AID 1115); conditions: higher = more signal;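 further: probe is biotinylated aNog protein used at 0.15 µg/mL for 1 h at 4 C; z-score combines 667 nm fluorescence of each spot with its signal to noise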
[9] = target: Torsin-1A-interacting protein 1 (Homo sapiens) (UniProt Q5JTV8); test: LAP1 binders from COS7 cell lysate, primary screen, small-molecule microarray, 635/667 nm fluorescence (AID 1116); conditions: COS7-hLAP1 lysate binding, 635 nm fluorescence, higher = more signal
Sequence of Torsin-1A-interacting protein 1 (Homo sapiens) (Q5JTV8 whole entry, looked up): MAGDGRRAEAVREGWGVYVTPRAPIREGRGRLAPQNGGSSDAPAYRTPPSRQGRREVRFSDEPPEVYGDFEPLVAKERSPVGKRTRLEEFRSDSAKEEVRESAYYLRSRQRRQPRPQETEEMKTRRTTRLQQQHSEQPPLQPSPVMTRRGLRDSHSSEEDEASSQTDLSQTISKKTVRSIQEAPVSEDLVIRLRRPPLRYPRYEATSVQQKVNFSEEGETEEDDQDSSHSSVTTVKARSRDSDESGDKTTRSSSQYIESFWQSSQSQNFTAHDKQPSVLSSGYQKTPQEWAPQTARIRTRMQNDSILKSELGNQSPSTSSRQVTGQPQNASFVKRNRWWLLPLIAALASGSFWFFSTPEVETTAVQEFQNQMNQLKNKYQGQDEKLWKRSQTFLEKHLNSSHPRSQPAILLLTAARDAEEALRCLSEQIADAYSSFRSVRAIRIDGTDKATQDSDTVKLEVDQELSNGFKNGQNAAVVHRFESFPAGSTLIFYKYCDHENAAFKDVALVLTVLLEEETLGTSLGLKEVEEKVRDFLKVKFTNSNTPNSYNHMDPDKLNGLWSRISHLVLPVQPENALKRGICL

[10] = target: Alpha-bungarotoxin (Bungarus multicinctus) (UniProt P60615); test: alpha-bungarotoxin binders on microarray, profiling panel, artefact control for SMM control protein annotation, biochemical, small-molecule microarray, Alexa647 label, 635/667 nm fluorescence (AID 1117); conditions: alpha-BTX-A647 binding fluorescence, higher = more signal
Sequence of Alpha-bungarotoxin (Bungarus multicinctus) (P60615 whole entry, looked up): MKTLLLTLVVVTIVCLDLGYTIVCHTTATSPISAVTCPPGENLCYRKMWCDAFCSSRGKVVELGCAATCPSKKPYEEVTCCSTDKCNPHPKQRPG

Structure (SMILES) | composite z-score [1] | z-score [2] | composite z-score [3] | composite z-score [4] | composite z-score [5] | composite z-score [6] | composite z-score [7] | composite z-score [8] | composite z-score [9] | composite z-score [10]
O=C(O)[C@@]1(CCS(=O)(=O)c2ccccc2)COC(c2ccc(OCCCO)cc2)=N1 | 0.182 | -0.615 | -0.691 | -0.0602 | 0.24 | -0.129 | 0.0062 | -0.463 | 2.98 | 0.451
COCCOC(=O)N1C(=O)[C@@]2(c3ccccc31)[C@H](c1ccc(O)cc1)N1[C@H](c3ccccc3)[C@H](c3ccccc3)OC(=O)[C@H]1[C@@H]2C(=O)NC[C@H](O)c1ccccc1 | 0.01 | -0.296 | 0.25 | 1.34 | 0.682 | -0.0643 | 0.289 | 0.35 | 0.261 | 0.14
CCCN1C(=O)[C@]2(CCS(=O)(=O)c3ccccc3)N=C(c3ccc(OCCCO)cc3)O[C@@H]2c2ccccc21 | 1.42 | -2.49 | 0.16 | 3.15 | -0.0613 | -0.0643 | 0.0893 | -0.153 | 1.74 | 1.14
COc1ccc(C(=O)Nc2ccc(CN3C(=O)[C@@]4(O[C@@H](CCn5cc([C@H](O)c6ccccc6)nn5)[C@H]([Si](C)(C)c5ccc(OC)cc5)[C@H]4C)c4ccccc43)cc2)cc1 | 1.26 | -4.67 | -0.553 | 0.168 | -0.0823 | -0.0896 | -0.0337 | 0.103 | 0.485 | 0.572
COCCOC(=O)N1C(=O)[C@@]2(c3cc(C#Cc4ccc(OC)cc4)ccc31)[C@H](c1ccccc1OCCO)N1[C@H](c3ccccc3)[C@H](c3ccccc3)OC(=O)[C@H]1[C@@H]2C(=O)N1CCN(c2ncccn2)CC1 | 1.18 | -1.49 | 0.278 | 0.694 | 0.805 | -0.118 | 0.13 | 0.121 | 0.949 | 0.876
CCCCC(O)C1C=CC2C(=O)N(c3ccccc3)C(=O)C2N1Nc1ccccc1F (stereo not given) | 0.392 | -0.472 | 0.22 | 1.48 | -0.124 | 0.241 | 0.261 | 1.87 | 1.21 | 3.13
O=C1OCCC/C=C\[C@H]2OC34C=CCN(Cn5nnc6ccccc65)C(=O)[C@H]3N(CCO)C(=O)[C@@H]4C12 (stereo not given in full) | -0.249 | -0.317 | -1.84 | -0.173 | 0.963 | -0.187 | 0.022 | 0.235 | -0.482 | -0.601
O=C(NCC(F)(F)F)[C@@H]1c2ccccc2C(=O)N(C2CCCCC2)[C@H]1c1ccc(CO)cc1 | 0.268 | -1.7 | -0.382 | 0.218 | -0.403 | -0.172 | -0.138 | -0.342 | -0.257 | 1.43
COC(=O)c1c(CC[C@@H](CO)NC(=O)N[C@@H](C)Cn2cc(C3(O)CCCCC3)nn2)oc(C(C)=O)c1C(=O)OC | 0.921 | -0.418 | 0.703 | 0.685 | -1.53 | -0.0556 | 0.0328 | -0.0211 | 0.666 | 0.431
COc1ccc([C@H]2OC[C@@H]3CC4(CC=CC4)C(=O)N32)cc1 | 0.659 | 0.0751 | 0.935 | -1.18 | -1.99 | -0.124 | -0.0146 | -0.196 | -0.251 | 0.144
C=CCOC(=O)[C@H]1[C@@H]2C(=O)O[C@@H](c3ccccc3)[C@@H](c3ccccc3)N2[C@@H](c2ccc(OCCOC(=O)[C@@H]3C[C@@H]4C(=O)N[C@@H](CCCCN(C)C)C(=O)N4[C@@H]3c3ccc(O)cc3)cc2)[C@]12C(=O)Nc1ccc(I)cc12 | -0.562 | -2.99 | 0.698 | 0.134 | -0.547 | -0.113 | 0.462 | 1.18 | 1.36 | 1.32
CC(C)[C@@H](CO)NC(=O)[C@H]1[C@@H](c2ccccc2)N(c2ccccc2)O[C@@H]1C | 0.0503 | 0.0505 | 0.28 | -0.31 | -0.354 | -0.148 | -0.186 | -0.181 | 0.382 | 0.0366
O=C(NCc1ccccc1)[C@@H]1c2ccccc2C(=O)N(CC23CC4CC(CC(C4)C2)C3)[C@H]1c1ccc(CO)cc1 | 1.36 | -1.96 | 0.567 | 0.237 | -0.831 | -0.0957 | -0.0337 | -0.584 | 0.575 | 0.645
O=C1C2C=CC(C(O)c3ccc(F)cc3)N(Nc3ccccc3F)C2C(=O)N1c1ccccc1 (stereo not given) | 1.18 | 0.912 | -0.952 | 1.23 | 0.367 | -0.001 | -0.0441 | 1.34 | 0.694 | 0.394
COCCOC(=O)N1C(=O)[C@@]2(c3cc(C#CCCO)ccc31)[C@H](c1ccc(OCCO)cc1)N1[C@H](c3ccccc3)[C@H](c3ccccc3)OC(=O)[C@H]1[C@@H]2C(=O)N1CCN(c2ncccn2)CC1 | 1.37 | -1.46 | 0.781 | 1.33 | -0.243 | -0.131 | -0.0035 | -0.483 | 0.398 | 0.582
O=C1[C@H]2C=C(Br)[C@H](C[C@@H]2OCCCCO)[C@@]12CO2 | -0.875 | -1.98 | 0.307 | -0.442 | -1.04 | -0.0944 | 0.149 | 0.101 | -0.272 | -0.032
CN1C(=O)C2C=CC(C(O)c3ccccc3)N(Nc3ccccc3)C2C1=O (stereo not given) | -0.265 | 0.773 | -1.52 | 0.253 | -0.143 | -0.0758 | -0.0813 | -0.448 | -0.454 | 0.201

Structure (SMILES) | composite z-score [1] | z-score [2] | composite z-score [3] | composite z-score [4] | composite z-score [5] | composite z-score [6] | composite z-score [7] | composite z-score [8] | composite z-score [9] | composite z-score [10]
COC(=O)C=C(CC(O)c1cccc(Cl)c1)OC (stereo not given) | -0.734 | -0.923 | -0.17 | 1.27 | 1.01 | 0.23 | 0.506 | 1.93 | 1.99 | 1.51
COCCOC(=O)N1C(=O)[C@@]2(c3cc(C#CC4=CCCCC4)ccc31)[C@H](C(N)=O)[C@H]1C(=O)O[C@H](c3ccccc3)[C@H](c3ccccc3)N1[C@@H]2c1ccc(OCCO)cc1 | -0.71 | -2.5 | 0.331 | -0.822 | -0.919 | -0.124 | 0.049 | 0.299 | 0.855 | 1.56
C=CCOC(=O)[C@H]1[C@@H]2C(=O)O[C@@H](c3ccccc3)[C@@H](c3ccccc3)N2[C@@H](c2ccc(OCCOC(=O)[C@@H]3C[C@@H]4C(=O)N5CCC[C@H]5C(=O)N4[C@@H]3c3cccc(OCCO)c3)cc2)[C@]12C(=O)Nc1ccccc12 | 0.862 | -1.24 | 0.91 | 0.551 | 0.0319 | 0.0079 | 0.0381 | -0.378 | 0.834 | 1.34
O=C1c2ccccc2[C@](Cc2ccccc2I)(C(=O)NC2CC2)[C@H](c2ccc(CO)cc2)N1Cc1ccccc1 | 0.742 | -0.701 | -0.346 | 0.438 | 0.0099 | -0.101 | 0.234 | 0.099 | 0.711 | 0.832
COC(=O)[C@@]1(Cc2ccc(OC)cc2)[C@H]2c3cc(C(=O)N4CCCC4)n(Cc4ccsc4Br)c3C[C@H]2CN1C(=O)c1ccccc1 | 1.27 | -3.66 | -0.857 | 1.1 | 0.696 | -0.0944 | -0.237 | 1.48 | 0.254 | 0.218
COCCCN1C(=O)[C@@]2(Cc3ccccc31)c1ccccc1C(=O)N(Cc1ccccc1C(F)(F)F)[C@H]2c1ccc(CO)cc1 | 0.898 | -0.311 | 0.33 | -0.47 | -0.206 | 0.439 | -0.243 | 1.79 | 0.094 | 0.33
COc1ccc(CCN2C(=O)[C@@]3(c4ccc([N+](=O)[O-])cc4)CC(=O)N(C4CCCCC4)[C@@H]3c3ccc(CO)cc32)cc1 | 0.106 | 0.431 | 0.636 | -0.574 | -0.747 | 0.0495 | -0.229 | -0.33 | 0.341 | -0.167
COC(=O)[C@@]1(Cc2ccccc2)[C@H]2c3cc(C(=O)N4CCCC4)n(CC4CC4)c3C[C@H]2CN1C(=O)c1ccccc1 | 1.39 | -2.17 | 0.192 | 1.13 | 0.697 | 0.647 | 0.834 | 2.57 | 0.079 | 0.615
O=C1O[C@H](c2ccccc2)[C@H](c2ccccc2)N2[C@H]1[C@@H](C(=O)Nc1nc3ccccc3s1)[C@]1(C(=O)Nc3ccc(C#CC4(O)CCCCCC4)cc31)[C@H]2c1ccc(OCCO)cc1 | 0.877 | -2.09 | 0.426 | 1.91 | 0.0521 | -0.0381 | -0.0446 | 0.287 | 1.55 | 1.77
NCCCCCNC(=O)[C@@H]1C[C@@H]2C(=O)NCC(=O)N2[C@@H]1c1ccc(O)cc1 | 1.37 | 0.358 | 1.3 | 0.957 | 0.281 | -0.008 | -0.138 | -0.036 | 0.855 | 1.15
O=C(C1N=C(c2ccc(OCCCO)cc2)N(c2ccccc2)O1)N1CCOCC1 (stereo not given) | 1.37 | -2.11 | 0.677 | 1.29 | 0.335 | -0.0445 | 0.465 | -0.492 | 0.832 | 1.12
CN(C)CCCNC(=O)[C@@]1(c2ccc([N+](=O)[O-])cc2)CC(=O)N(C2CCCCC2)[C@@H]1c1ccc(CO)cc1 | 1.04 | -1.77 | -0.419 | 0.465 | 0.0617 | -0.25 | -0.408 | -0.483 | 0.218 | 0.8
[N-]=[N+]=NCc1ccccc1C[C@@]1(C(=O)NCC(O)CO)N=C(c2ccc(OCCCO)cc2)O[C@@H]1c1ccccc1N=[N+]=[N-] (stereo not given in full) | 1.39 | -2.72 | -0.124 | 2.21 | 1.02 | 0.149 | 0.156 | 2.11 | 2.18 | 0.842
C=CCNC(=O)[C@H]1[C@@H]2C(=O)O[C@@H](c3ccccc3)[C@@H](c3ccccc3)N2[C@@H](c2ccc(OCCO)cc2)[C@]12C(=O)Nc1ccc(C#CC3=CCCCC3)cc12 | 1.4 | -2.4 | 0.477 | 0.508 | -0.36 | 0.0101 | 0.13 | -0.143 | 1.26 | 1.11
O=C1OCC=C[C@H]2OC34C=CCN(c5ccc6ccccc6c5)C(=O)[C@H]3N(CCCCCCO)C(=O)[C@@H]4[C@@H]12 (stereo not given in full) | -0.925 | 0.699 | -1.06 | -0.327 | 0.132 | -0.152 | 0.0121 | 0.509 | 1.09 | -1.01
CC(=O)n1cc(C(O)C2C=CC3C(=O)N(C)C(=O)C3N2Nc2ccccc2)c2ccccc21 (stereo not given) | 1.35 | -0.581 | 0.532 | 0.202 | -0.53 | 0.105 | 0.494 | 0.578 | 1.36 | 1.18
CCC(CC)C(O)C1C=CC2C(=O)N(C)C(=O)C2N1Nc1ccccc1 (stereo not given) | 0.948 | 0.347 | -0.054 | 1.44 | 0.463 | -0.0863 | 0.128 | 1.09 | 1.64 | 1.04
